# Shiga inhibitor = Shiga toxin inhibition; AID 2315; inhibition, % at 38.7 µM; Vero cells, Shiga toxin protein synthesis inhibition reporter; 290,000 compounds, 9.2% hits; in the data active means inhibition mostly above about 28%, no sharp cut-off; inactive means mostly below about 43%; further: 0% is about no effect
# Pf growth 96h = inhibits malaria parasite growth, 96 h; 320,000 compounds, 6.9% hits; P. falciparum luciferase reporter growth, 96 h; Potency, µM (top dose mostly 28.7 µM), for the others: top-dose activity change, negative = inhibition, most hits filed as inhibitors; further: potency means the concentration at half of the fitted maximal effect; on the % scale 0 is the no-effect control and ±100 the full control effect
#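 P. falciparum expressing integrated firefly luciferase, in erythrocytes at 2% hematocrit, 0.05% parasitemia, incubated with compounds 96 h at 37 C, 5% CO2. Growth inhibition read as loss of luminescence; two-generation exposure targets delayed-death apicoplast inhibitors.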
# Pf growth 48h = P. falciparum growth inhibition at 48 hours (one generation). P. falciparum luciferase growth in erythrocytes, 48 h. Potency, µM (highest dose often 28.7 µM), inactives show at the top dose activity change, negative = inhibition, hits mostly inhibitors. 310,000 compounds, 5.9% hits; further: potency means the concentration at half of the fitted maximal effect; on the % scale 0 is the no-effect control and ±100 the full control effect
#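 Here the parasites carry a stable luciferase gene and grow inside erythrocytes in Albumax-based RPMI medium with compound for one erythrocytic cycle. Activity is scored as loss of luminescent signal.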
# LmPK inhibitor = inhibitors of Leishmania mexicana pyruvate kinase | Potency, µM (titrated, usually from 57.5 µM), for inactives: at the highest dose activity change, negative = inhibition, usual class: inhibitors | purified LmPK, Kinase-Glo ATP luminescence, 1 h | 290,000 compounds, 0.37% hits | Q27686; further: potency means the concentration at half of the fitted maximal effect; on the % scale 0 is the no-effect control and ±100 the full control effect
# Target sequence (Q27686 whole entry, looked up): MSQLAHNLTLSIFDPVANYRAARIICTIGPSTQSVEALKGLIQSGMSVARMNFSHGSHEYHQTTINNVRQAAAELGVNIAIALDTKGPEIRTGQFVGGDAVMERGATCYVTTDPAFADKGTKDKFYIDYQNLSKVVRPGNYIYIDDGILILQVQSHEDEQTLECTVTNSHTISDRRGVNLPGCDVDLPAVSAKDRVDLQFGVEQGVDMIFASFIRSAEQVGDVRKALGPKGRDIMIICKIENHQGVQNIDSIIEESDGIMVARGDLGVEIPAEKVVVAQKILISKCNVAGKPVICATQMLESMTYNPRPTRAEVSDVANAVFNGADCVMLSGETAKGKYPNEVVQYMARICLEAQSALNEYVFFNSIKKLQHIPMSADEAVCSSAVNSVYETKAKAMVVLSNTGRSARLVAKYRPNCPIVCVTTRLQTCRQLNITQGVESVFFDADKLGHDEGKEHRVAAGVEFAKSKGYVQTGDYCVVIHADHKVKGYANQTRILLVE
#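 Screened at intermediate enzyme activity to detect both inhibitors and activators: LmPK at 0.1 nM, with a 0.5 nM enzyme column as activation reference. PEP 0.5 mM, ADP 0.1 mM; ATP detected by luminescence after 1 h.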
# CHX counter = counter-screen hit for Shiga toxin inhibitors, cycloheximide. AID 2314. 300,000 compounds, 12% hits. max response, %. cell reporter, cycloheximide protein synthesis inhibition counterscreen; in the data active means max response mostly above about 13%, no sharp cut-off; inactive means mostly below about 14%; further: read at 38.3 µM for the half of the compounds with a filed dose; 0% is about no effect
# Active calls of the source: *; ? = inconclusive; / = no result given; + = active, no number. Compounds with a hit are over-represented: about 22% of the library has one in this group of screens. Unless noted, the call rests on the fitted dose curve; in most records, active means well fitted inhibition curve with a large enough effect; inconclusive means small, poorly fitted or top-dose-only effect, or another doubt; inactive means no such curve, though single readings can be large or run the other way.
SMILES,Shiga inhibitor,Pf growth 96h,Pf growth 48h,LmPK inhibitor,CHX counter
Cc1ccc(C(=O)NNC(=O)CCCCC(=O)NNC(=O)c2ccc(C)cc2)cc1,-6,?,9%,-1%,-2
CCOc1ccc2c(c1)c(=O)c(S(=O)(=O)c1ccc(CC)cc1)cn2C,15,?,-15%,7%,-6
Cc1cc(N2CCN(C3CCCC3)CC2)n2ncc(-c3ccccc3)c2n1,34,/,18%,2%,11
O=C(CSCc1c(F)cccc1Cl)NNC(=S)NC1CCCCC1,20,?,-14%,5%,-4
COc1cc(C=C2C(=O)OC(C)(C)OC2=O)ccc1OCC(=O)Nc1ccccc1,95*,?,56%,-5%,17*
CSC1=N/C(=C\c2cccnc2)C(=O)N1c1ccccc1,24,?,16%,1%,27*
COc1ccc(-c2nc(C(=O)O)cs2)cc1OC,20,76%,23%,0%,-3
COc1ccc(CCNC2=NCCS2)cc1OC,32*,0%,-100%,-13%,41*
COc1ccc(CN(C(=O)c2cc3ccccc3oc2=O)C2CCCCC2)cc1OC,65*,?,?,-1%,48*
Cc1ccc(C)c(OCc2cc(C(=O)N3CC[C@@H]4CCCC[C@H]4C3)no2)c1,105*,-25%,9%,2%,33*
COc1cccc(/C=N/Nc2nccnc2Cl)c1O,34,-3%,?,10µM*,13*
c1coc(CN2CCN(C(c3cccs3)c3nnnn3C3CCCC3)CC2)c1 (configuration not stated),-17,32%,8%,0%,11
N#CCC(=N)N1CCN(c2ccc(F)cc2)CC1,17,0%,-28%,-4%,-1
FC(F)Oc1ccc(/C=N/N2CCCCC2)c(OC(F)F)c1,79*,8%,18%,1%,32*
O=C(CN(C(=O)CCC(=O)Nc1ccccn1)c1ccccc1F)NCc1ccc2c(c1)OCO2,2,-25%,15%,13%,-3
Nn1c(SCC(=O)N2CCCC2=O)nnc1-c1cccs1,/,13%,16%,/,/
O=C(NC(C(=O)c1ccccc1)n1c(=O)cc[nH]c1=S)c1ccccc1 (configuration not stated),+,-68%,18%,5%,16*
CC(=O)N1N=C(c2cccc(NS(C)(=O)=O)c2)CC1c1ccc2c(c1)OCO2 (configuration not stated),42,-87%,26%,-6%,13*
CCOC(=O)C1=C(COC(=O)COc2ccc(Br)cc2)NC(=O)NC1C (configuration not stated),/,-2%,0%,/,/
CCc1ccc2[nH]c(=O)c(CN(Cc3ccccc3)Cc3nnnn3Cc3ccco3)cc2c1,72*,8%,9.3µM*,2%,24*
Cc1nc(N2CCN(C(=O)c3ccco3)CC2)c2c3c(sc2n1)CCCC3,-3,?,?,2%,-1
COC(=O)c1ccc(NC(=O)c2ccc3c(c2)NC(=O)C2CCCN32)cc1 (configuration not stated),/,7.4µM*,8.3µM*,/,/
Cc1ccc([N+](=O)[O-])cc1NC(=O)c1ccccc1,-5,2.1µM*,11%,5%,-4
[O-]c1c[n+](-c2ccc(-[n+]3cc([O-])on3)cc2)no1,40,-1%,6%,-3%,21*
Cn1nc(-c2ccc(NCCO)c([N+](=O)[O-])c2)c2ccccc2c1=O,-7,5.2µM*,-8%,1%,-3
SMILES,Shiga inhibitor,Pf growth 96h,Pf growth 48h,LmPK inhibitor,CHX counter
Cc1ccc(NC(=O)N2CCN(Cc3ccc4c(c3)OCO4)CC2)cc1,-10,13µM*,/,-4%,7
O=C(Nc1ccccc1O)c1c(O)c2c([nH]c1=O)CCCC2,116*,3%,38%,5%,40*
Cc1ccc(-c2nc(NCc3cccnc3)c3ccccc3n2)cc1,-5,75%,?,0%,14*
Cc1cc(C(=O)CN2C(=O)NC(C)(c3ccccc3)C2=O)c(C)n1CC1CCCO1 (configuration not stated),-7,143%,-7%,0%,-3
O=C(NCc1ccc2c(c1)OCO2)c1ccc(Cl)c(S(=O)(=O)NCc2ccccc2)c1,-3,?,-26%,0%,-4
NC(=O)c1cc(S(=O)(=O)NCCCc2ccccc2)cs1,-8,22%,?,4%,-3
CN(CC(=O)Nc1ccccc1Br)C(=O)CNC(=O)c1ccc2c(c1)OCO2,/,14%,23%,/,/
O=C(O)c1cnc(-c2ccccc2)nc1C(F)(F)F,-18,?,-2%,3%,-2
O=C(Oc1cc(Cl)ccc1Cl)C1=CC=CN2CCS(=O)(=O)N=C12,/,-5%,-23%,/,/
O=C1/C(=C\c2ccc(O)c(O)c2)SC(=S)N1Cc1ccccc1,14,33%,13µM*,-4%,11
O=C(Oc1ccc2c(c1)OCO2)c1cccs1,40*,6%,-14%,-21%,27*
CC(=O)c1cccc(NC(=O)Nc2ccc(C(=O)N3CCCC3)cc2)c1,9,/,19%,-12%,-1
Cc1ccc(C2CN=NC23CCc2ccccc2C3=O)cc1 (configuration not stated),173*,3.7µM*,/,3%,47*
CNC(=O)c1ccc(Nc2nc(-c3ccccc3)nc3ccccc23)cc1,27,?,-25%,-1%,16*
O=C1C(Cc2ccc(Br)cc2)SC(=Nc2ccccc2)N1c1ccccc1 (configuration not stated),23,?,13µM*,-2%,-1
Cc1c(NC(=O)C(C)N2C(=O)C3CCCCC3C2=O)c(=O)n(-c2ccccc2)n1C (configuration not stated),-6,0%,2%,1%,-4
O=C(NCc1nnnn1-c1ccc(F)cc1)c1ccc([N+](=O)[O-])o1,/,-6%,?,/,/
O=C(CNc1ccc2ccccc2c1)N/N=C/c1ccc(OC(=O)/C=C/c2ccco2)cc1,-5,31%,8.3µM*,5%,15
c1ccc2[nH]c(CN3CCOCC3)nc2c1,-10,/,1%,2%,6
O=C(CCNS(=O)(=O)c1ccccc1F)N1CCN(C/C=C/c2ccccc2)CC1,/,?,-6%,/,/
CCOC(=O)Nc1sc2c(c1C#N)CCCC2,74*,124%,/,8%,31*
O=S(=O)(c1ccc(NC(=S)N/N=C/c2ccc(O)c(O)c2)cc1)N1CCOCC1,8,13µM*,15µM*,-11%,1
Cc1cc(C(=O)COC(=O)Cc2n[nH]c(=O)c3ccccc23)c(C)n1-c1cccc(C(F)(F)F)c1,-11,2.9µM*,9.3µM*,-4%,-2
CCOC(=O)C1CCCN(C(=O)c2ccc(S(=O)(=O)N3CCCC3)cc2)C1 (configuration not stated),/,-3%,-7%,/,/
CCCn1c(N)c(N(CCOC)C(=O)c2cc(S(=O)(=O)N3CCCCCC3)ccc2OC)c(=O)[nH]c1=O,-8,1%,12%,-6%,-3
Cc1ccc(S(=O)(=O)N2CCCCC2)cc1C(=O)NCCCN1CCOCC1,-12,18%,-21%,-14%,-5
CCN1CCN(C(=O)c2cc3c(=O)n4ccccc4nc3s2)CC1,17,?,86%,0%,10
